These results are taken from PubChem BioAssay (Tox21).

Assay [1] is described as follows: qHTS assay to identify small molecule agonists of the RXR signaling pathway - cell viability counter screen (AID 1159529). Further: nearly all actives have a fitted effect of over 50% in size. The essentials:
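In this parallel viability measure, GeneBLAzer RXR-alpha HEK 293T cells (2% charcoal-stripped FBS) were given a 5 hr preincubation, treated with compounds 16 hr at 37 C, and read by CellTiter-Glo luminescence.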
Background: In qHTS, concentration-response curves come from the screen itself.

A short description of assay [2]: qHTS assay to identify small molecule antagonists of the retinoid acid receptor (RAR) signaling pathway - cell viability counter screen (AID 1159551). Further: nearly all actives have a fitted effect of over 35% in size. The essentials:
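ATP-based viability, C3RL4 cells, 6 h at 37 C with 1 uM final retinol co-added after compound; luminescence read 30 min post CellTiter-Glo, RT.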

Where “and” joins values, the source holds several entries; their conditions need not be identical. Equal entries are not always repeated. Inconclusive results are not listed. Unmarked numbers belong to inactive results. Calls of active or inactive are those of the source. The call rests on the fitted dose curve; in most records, active means well fitted curve in the direction sought with a large enough effect in the repeat runs; inconclusive means weak or mixed curves; inactive means no such curve, though single readings can be large; an effect the other way counts as inactive or inconclusive.
On the % scale 0 is the no-effect control and ±100 the full control effect; potency means the concentration at half of the fitted maximal effect.

Take `Clc1ccc(-c2ccccc2)cc1`: the Potency entry in assay [1] and in assay [2] was “inactive” throughout.

For `CCCCN(CCCC)C(=S)[S-].CCCCN(CCCC)C(=S)[S-].[Zn+2]`, the Potency in assay [1] was 4.36 µM (active).

Turning to `Nc1ccc(Cl)cc1C(=O)c1ccccc1`, the Potency result in assay [1] is “inactive”.

Regarding `CSCCCN=C=S`, the Potency entry in assay [1] and in assay [2] was “inactive” in each case.

As for `Cc1cc(Cl)ccc1O[C@H](C)C(=O)O`, the Potency entry in assay [1] and in assay [2] was “inactive” throughout.

On to `CC(=O)c1cc(C(C)(C)C)cc2c1CCC2(C)C`, for which the Potency result in assay [1] and in assay [2] was “inactive” each time.

Take `O=C(O)c1cc[c]([Hg][Cl])cc1`: the Potency in assay [1] is 43.6 µM (active).

Take `Cc1cc(C)cc(OP(=O)(Oc2cc(C)cc(C)c2)Oc2cc(C)cc(C)c2)c1`: the Potency entry in assay [1] and in assay [2] was “inactive” each time.

Take `CC(C)C(=O)Cl`: the Potency result in assay [1] and in assay [2] was “inactive” throughout.

For `O=C/C(Cl)=C(/Cl)C(=O)O`, the Potency entry in assay [1] and in assay [2] was “inactive” each time.

`C=CC(=O)OCCCCOC(=O)C=C`: in assay [1], the Potency result was “inactive”.

For the compound `C=COCCCl`, the Potency result in assay [1] and in assay [2] was “inactive” each time.

Regarding `CC1CCC(C(C)C)C(OC(=O)c2ccccc2N)C1` (stereo unspecified), the Potency in assay [1] is 17.1 µM (active).

`C[C@]12CC[C@@H]3c4ccc(OC(=O)N(CCCl)CCCl)cc4CC[C@H]3[C@@H]1CC[C@@H]2O`: the Potency entry in assay [1] and in assay [2] was “inactive” in each case.

Take `CC(C)(C)C(O)C(Oc1ccc(-c2ccccc2)cc1)n1cncn1` (stereo unspecified): the Potency in assay [1] was 54.9 µM (active).

As to `CC(C)OC(=O)C(O)(c1ccc(Cl)cc1)c1ccc(Cl)cc1`, in assay [1], the Potency was 38.9 µM (active).

As to `Clc1ccc(C(c2ccccc2Cl)C(Cl)(Cl)Cl)cc1` (stereo unspecified), the Potency in assay [1] was 49.3 µM (active) and 25.6 µM (active). Moreover, the Potency entry in assay [2] is “inactive”.

`COC[C@H](C)N(C(=O)CCl)c1c(C)csc1C`: the Potency entry in assay [1] and in assay [2] was “inactive” in each case.

For `Oc1cccc(-c2ccccc2)c1`, the Potency entry in assay [1] and in assay [2] was “inactive” each time.

Consider `CCc1nn(C)c(C(=O)NCc2ccc(C(C)(C)C)cc2)c1Cl`, for which, in assay [1], the Potency was 43.6 µM (active).

As to `CCCCCCCCCCCCCCCC[N+](C)(C)C`, the Potency in assay [1] is 10.6 µM (active) and 24.5 µM (active) and 12 µM (active).

As for `NC(=O)c1ccc(N)nc1`, in assay [1], the Potency was 13.8 µM (active).

With `NNC(=O)c1ccccc1`, the Potency result in assay [1] and in assay [2] was “inactive” in each case.

On to `CCCCCCCCCBr`, for which the Potency result in assay [1] and in assay [2] was “inactive” in each case.

Consider `N#CNC#N`, for which the Potency entry in assay [1] and in assay [2] was “inactive” throughout.

Regarding `BrCBr`, the Potency result in assay [1] and in assay [2] was “inactive” in each case.

Turning to `CCN(CC)C(=S)[S-].CCN(CC)C(=S)[S-].[Zn+2]`, the Potency is 1.72 µM (active) in assay [1] and 30.4 µM (active) in assay [2].

Consider `C[C@H]1O[C@@H](O[C@H]2[C@@H](O)C[C@H](O[C@H]3[C@@H](O)C[C@H](O[C@H]4CC[C@@]5(C)[C@H](CC[C@@H]6[C@@H]5CC[C@]5(C)[C@@H](C7=CC(=O)OC7)CC[C@]65O)C4)O[C@@H]3C)O[C@@H]2C)C[C@H](O)[C@@H]1O`, for which, in assay [1], the Potency was 0.0621 µM (active). The Potency entry in assay [2] is “inactive”.

`CC(C)CBr`: the Potency result in assay [1] and in assay [2] was “inactive” each time.

With `O=[N+]([O-])c1cc(C(F)(F)F)c(Cl)c([N+](=O)[O-])c1Cl`, the Potency in assay [1] is 17.4 µM (active); in assay [2], 48.6 µM (active).

`CC(c1ccc(O)cc1)c1ccc(O)cc1`: the Potency entry in assay [1] and in assay [2] was “inactive” in each case.

In the case of `CN(CCCC(=O)c1cccnc1)N=O`, the Potency entry in assay [1] and in assay [2] was “inactive” in each case.

On to `COP(=O)(OC)SCn1c(=O)oc2cc(Cl)cnc21`, for which the Potency entry in assay [1] and in assay [2] was “inactive” in each case.

With `Cl/C=C\CCl`, the Potency entry in assay [1] and in assay [2] was “inactive” throughout.

For the compound `N#CCCC(Br)(C#N)CBr` (stereo unspecified), the Potency was 38.9 µM (active) in assay [1] and 68.6 µM (active) in assay [2].

Take `C[C@]12Cc3nonc3C[C@@H]1CC[C@@H]1[C@@H]2CC[C@@]2(C)[C@H]1CC[C@]2(C)O`: the Potency in assay [1] is 21.3 µM (active). The Potency result in assay [2] is “inactive”.

As for `CC1(C)C(/C=C(\Cl)C(F)(F)F)C1C(=O)OC(C#N)c1cccc(Oc2ccccc2)c1` (stereo unspecified), the Potency entry in assay [1] and in assay [2] was “inactive” each time.

For `CN(C)C(=S)[S-].CN(C)C(=S)[S-].[Cu+2]`, the figures for the Potency in assay [1] and in assay [2] were 0.844 µM (active) and 16.7 µM (active), respectively.

As to `O=C1C=CC(=O)c2ccccc21`, the Potency in assay [1] is 9.77 µM (active); in assay [2] it was 15.4 µM (active).

For `N#CCCO`, the Potency entry in assay [1] and in assay [2] was “inactive” in each case.

Take `COCC(=O)N(c1c(C)cccc1C)[C@H](C)C(=O)OC`: the Potency result in assay [1] and in assay [2] was “inactive” each time.

On to `C1CCC2CCCCC2C1` (stereo unspecified), for which the Potency result in assay [1] and in assay [2] was “inactive” each time.

As to `CC(=O)[O-].CC(=O)[O-].O.O.[Cd+2]`, the Potency in assay [1] was 13.6 µM (active). For the same compound, the Potency result in assay [2] was “inactive”.

As to `COC(=O)N(C(=O)N1COC2(C(=O)OC)Cc3cc(Cl)ccc3C2=N1)c1ccc(OC(F)(F)F)cc1` (stereo unspecified), the Potency result in assay [1] and in assay [2] was “inactive” throughout.

As to `C=CC(=O)N(C)C`, the Potency entry in assay [1] and in assay [2] was “inactive” each time.

For `ClC1=C(Cl)C2(Cl)C3C(Cl)C(Cl)CC3C1(Cl)C2(Cl)Cl` (stereo unspecified), in assay [1], the Potency was 21.8 µM (active) and 21.9 µM (active). In assay [2], the Potency entry was “inactive”.

For the compound `CCC(C)c1cc(C(C)(C)C)cc(-n2nc3ccccc3n2)c1O` (stereo unspecified), the Potency entry in assay [1] and in assay [2] was “inactive” in each case.

As to `CC(=O)[O-].CC(=O)[O-].[Hg+2]`, the Potency in assay [1] is 2.75 µM (active); in assay [2], 4.33 µM (active).

`SCc1ccco1`: the Potency entry in assay [1] and in assay [2] was “inactive” each time.

For `Oc1ccc(C(c2ccc(O)cc2)(C(F)(F)F)C(F)(F)F)cc1`, in assay [1], the Potency is 48.8 µM (active). Besides, in assay [2], the Potency result was “inactive”.

On to `ClC1=C(Cl)[C@]2(Cl)[C@H]3[C@H]([C@H]4C=C[C@H]3C4)[C@@]1(Cl)C2(Cl)Cl`, for which the Potency result in assay [1] and in assay [2] was “inactive” each time.

Take `[Cl][Sn]([c]1ccccc1)([c]1ccccc1)[c]1ccccc1`: the results for the Potency in assay [1] and in assay [2] were 0.585 µM (active) and 4.61 µM (active), respectively.

Regarding `N#Cc1ccccc1N`, the Potency result in assay [1] and in assay [2] was “inactive” throughout.

Regarding `CCCCCCCCCCCCCCCC[n+]1ccccc1`, the Potency in assay [1] is 17.1 µM (active) [middle of 4 runs]; in assay [2] it was 63.9 µM (active) and 54.5 µM (active) and 53.7 µM (active).

As for `Oc1ccc(I)cc1`, the Potency entry in assay [1] and in assay [2] was “inactive” throughout.

Take `O=[N+]([O-])c1ccc(Oc2ccc(C(F)(F)F)cc2[N+](=O)[O-])cc1`: the Potency result in assay [1] and in assay [2] was “inactive” throughout.

Regarding `Cn1[nH]nnc1=S`, the Potency result in assay [1] and in assay [2] was “inactive” each time.

Take `CN(C)S(=O)(=O)N(SC(F)(Cl)Cl)c1ccccc1`: the Potency in assay [1] is 21.9 µM (active); in assay [2], 48.6 µM (active).
